Records with an inconclusive call do not appear. Calls of active or inactive are those of the source. Calls follow the shape of the dose curve; as a rule, active = well fitted activation curve with a large enough effect in the repeat runs; inconclusive = weak or mixed curves; inactive = flat fitted curve, though single readings scatter.
Experiment: A CellTox Green Cytotoxicity Assay to monitor cytotoxicity in HEK293 cells - 8 hour (AID 1224884); also: nearly all actives have a fitted effect of over 35% in size
Conditions: CellTox Green fluorescence; series mostly up to 76.8 µM; cytotoxicity increase: at the top concentration
Source text: National Center for Advancing Translational Sciences [NCATS]
NIH Chemical Genomics Center [NCGC]
U.S. Environmental Protection Agency [EPA]
National Institutes of Environmental Health Sciences [NIEHS]
National Toxicology Program [NTP]
Cell-based models are critical for drug discovery. Determining the natural cytotoxic effects resulting from test compounds is an essential research activity. A CellTox Green Cytotoxicity Assay to monitor cytotoxicity in real time of continues cell culture during 40 hours of the compound treatment was used to screen Tox21 10K library compounds in Hek293 cells. CellTox Green Cytotoxicity Assay is a nonlytic, homogeneous, biofluorescent method to measure cytotoxicity in cell culture after experimental manipulation. The assay system uses a proprietary asymmetric cyanine dye that is excluded from viable cells but preferentially stains the dead cell's DNA. […] Viable cells produce no appreciable increases in fluorescence. Therefore, the fluorescence signal produced by the binding interaction with dead cell DNA is proportional to cytotoxicity.
The mixture of Hek293 cell suspension and reagents were dispensed at 600cells/6 ul/well in 1536-well tissue culture treated black solid bottom plates using a Multidrop dispenser. After the assay plates were incubated at a 37 C/5% CO2 incubator for 5 hours, 23 nL of compounds dissolved in DMSO, positive and negative controls was transferred to the assay plate by a pintool work station. The plates were incubated at 37 C for 40 hours. The fluorescence intensity were measured at 0h, 8h, 16h, 24h, 32h and 40h time points using ViewLux plate reader during compound treatment.
% is scaled to controls: 0 for no effect and ±100 for the full control effect; potency is read from the fitted curve at half-maximal effect.

| SMILES | cytotoxicity increase | Potency |
| --- | --- | --- |
| CC(C)(C)c1ccc(C=O)cc1 | 10.4% (inactive) |  |
| COC(=O)CCC(=O)O | -1.15% (inactive) |  |
| CCCCCCCCCCCCCC(=O)OC | -10.7% (inactive) |  |
| Nc1cc(S(=O)(=O)O)ccc1S(=O)(=O)O | -2.62% (inactive) |  |
| CN[C@@H]1[C@@H](O)[C@@H](O[C@@H]2[C@H](O)[C@H](O[C@H]3OC(CN)=CC[C@H]3N)[C@@H](N)C[C@H]2N)OCC1(C)O (stereo not given in full) | 1.93% [at 35.3 µM] (inactive) |  |
| Cc1ccc(C(=O)C(=O)O)cc1C | -0.0967% [at 35.3 µM] (inactive) |  |
| CCCOC(=O)CCCCC(=O)OCCC | -13.6% (inactive) |  |
| O=P(O)(O)OCC(O)CO (stereo not given) | -2.2% [at 35.3 µM] (inactive) |  |
| CCCCCCCCCCC | 16.3% (inactive) |  |
| CCC(O)C(C)(C)C (stereo not given) | 14.8% (inactive) |  |
| COc1ccc(/C=N/NC(=O)c2ccncc2)cc1OC | 0.924% [at 35.3 µM] (inactive) |  |
| C=C[Si](C)(C)O[Si](C)(C)C=C | 19.6% (inactive) |  |
| CCC(=O)OCCC(C)CCC=C(C)C (stereo not given) | 3.52% (inactive) |  |
| Nc1ccc(S(=O)(=O)Nc2ccccn2)cc1 | 0.31% [at 35.3 µM] (inactive) |  |
| OC[C@@H](O)[C@H](O)[C@@H](O)[C@@H](O)CO | -8.23% (inactive) |  |
| Cc1oc(=O)oc1CN1CCN(c2cc3c(cc2F)c(=O)c(C(=O)O)c2n3C(C)S2)CC1 (stereo not given) | 4.23% [at 35.3 µM] (inactive) |  |
| CCCCCCCC/C=C\CCCCCCCC(=O)OC[C@@H](O)[C@H]1OC[C@H](O)[C@H]1O | -10.6% (inactive) |  |
| NS(=O)(=O)c1ccccc1OC(F)(F)F | 22.3% (inactive) |  |
| CCCCC/C=C/CC(=O)OC | 1.85% (inactive) |  |
| O=C(O)c1ccccc1C(=O)OCc1ccccc1 | 2.05% (inactive) |  |

| SMILES | cytotoxicity increase | Potency |
| --- | --- | --- |
| C[N+](C)(C)CC(O)CCl (stereo not given) | 3.99% (inactive) |  |
| O=C(CN1CCN(Cc2ccc3c(c2)OCO3)CC1)N1c2ccccc2Sc2ccccc21 | -6.32% [at 35.3 µM] (inactive) |  |
| CCCCCCCCCCCCCCCC(=O)NCCO | 9.39% [at 35.3 µM] (inactive) |  |
| C1=C\CC/C=C\CC/1 |  | 4.07 µM (active) |
| CC(Cl)COP(=O)(OCC(C)Cl)OCC(C)Cl (stereo not given) | 0.0439% (inactive) |  |
| CC(C)COC(=O)CCCCC(=O)OCC(C)C | -2.51% (inactive) |  |
| CNCc1ccccc1 | -6.58% [at 35.3 µM] (inactive) |  |
| CC(C)(c1ccc(Oc2ccc3c(c2)C(=O)OC3=O)cc1)c1ccc(Oc2ccc3c(c2)C(=O)OC3=O)cc1 | 1.12% (inactive) |  |
| Nc1nc(=O)n([C@@H]2O[C@H](CO)[C@@H](O)[C@@H]2F)cc1I | -10.6% [at 35.3 µM] (inactive) |  |
| Oc1ccccc1Cc1ccccc1O | -1.05% (inactive) |  |
| C=C(C)[C@@H]1CC[C@@H](C)C[C@@H]1O | 7.95% (inactive) |  |
| CCN(CCC#N)c1ccccc1 | -7.63% (inactive) |  |
| CCCCC[Si](OCC)(OCC)OCC | -5.35% (inactive) |  |
| O=C(O)Cc1cccc(-c2cc(CCCCCCc3ccc(O[C@H]4O[C@H](CO)[C@@H](O)[C@H](O)[C@@H]4O)c(-c4cccc(CC(=O)O)c4)c3)ccc2O[C@H]2O[C@H](CO)[C@@H](O)[C@H](O)[C@@H]2O)c1 | -1.66% [at 0.29 µM] (inactive) |  |
| COc1cccc2sc(N)nc12 | -7.66% (inactive) |  |
| O=C1c2ccccc2-c2ccccc21 | -4.44% (inactive) |  |
| CCCCC(C)C(=O)O (stereo not given) | -1.29% (inactive) |  |
| CNC(=O)NC | -11.8% (inactive) |  |
| CCC(C)(C)C1CCC(=O)CC1 | 0.193% (inactive) |  |
| CCCCCC1Nc2cc(C(F)(F)F)c(S(N)(=O)=O)cc2S(=O)(=O)N1 (stereo not given) | 3.04% [at 35.3 µM] (inactive) |  |

Reference: PubChem BioAssay (Tox21)
